In the library only some 18% were active in any assay of this set; here they are far more common.
DT40 TDP1 CPT – DT40-hTDP1 cell growth loss with CPT | hit rate 12% among 420,000 | chicken DT40 Tdp1-/-;hTDP1 cells + 20 nM CPT, ATP luminescence, 48 h | Potency, µM (titrated, usually from 46.2 µM), for the others: top-dose activity change, negative = growth inhibition, actives largely listed as inhibitors; further: potency means the concentration at half of the fitted maximal effect; nearly all actives have a fitted effect of over 55% in size
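Chicken DT40 Tdp1-/- cells complemented with human TDP1, 400 cells/well, exposed to compounds plus 20 nM camptothecin for at least 48 h at 37 C; viability read as ATP content by CellTiter-Glo luminescence.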
IL-1B inflam inh – inflammasome signaling inhibition, IL-1 beta readout | activity change, % at 57.5 µM | THP-1 LPS/ATP IL-1B secretion, AlphaLISA, 16 h; stronger effect = lower value | hit rate 4.7% among 360,000; in the data active means activity change below about -50%; inconclusive means mostly about -30% to -49%
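Secreted IL-1B measured by AlphaLISA bead assay after 16 h compound exposure of THP-1 cells; compounds (final up to 57.5 uM) added 1 h before LPS (250 ng/mL) and ATP (1.25 mM) stimulation; lower signal means less secretion.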
CtBP-E1A blk – inhibitors of CtBP/E1A interaction. AlphaScreen GST-E1A/His-CtBP binding, 1536-well; stronger effect = lower value. activity change, % (concentration not given with the values). hit rate 0.49% among 340,000. AID 651724; in the data active means activity change below about -65%; inconclusive means mostly about -30% to -63%
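In 5 uL wells, 23 nL compound meets equimolar GST-E1A and His-CtBP (5X stock 125 nM each) for 2 h, 37 °C. Beads (5X, 50 ug/mL) then 1 h, 37 °C, dark.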
TDP1 block – inhibitors of human tyrosyl-DNA phosphodiesterase TDP1; Q9NUW8; Potency, µM (highest dose often 130 µM), without a hit: top-dose activity change, negative = inhibition, hits mostly inhibitors; hit rate 0.28% among 350,000; AID 485290; recombinant TDP1, AlphaScreen DNA substrate cleavage; further: potency means the concentration at half of the fitted maximal effect; nearly all actives have a fitted effect of over 40% in size
Target sequence (Q9NUW8 whole entry, looked up): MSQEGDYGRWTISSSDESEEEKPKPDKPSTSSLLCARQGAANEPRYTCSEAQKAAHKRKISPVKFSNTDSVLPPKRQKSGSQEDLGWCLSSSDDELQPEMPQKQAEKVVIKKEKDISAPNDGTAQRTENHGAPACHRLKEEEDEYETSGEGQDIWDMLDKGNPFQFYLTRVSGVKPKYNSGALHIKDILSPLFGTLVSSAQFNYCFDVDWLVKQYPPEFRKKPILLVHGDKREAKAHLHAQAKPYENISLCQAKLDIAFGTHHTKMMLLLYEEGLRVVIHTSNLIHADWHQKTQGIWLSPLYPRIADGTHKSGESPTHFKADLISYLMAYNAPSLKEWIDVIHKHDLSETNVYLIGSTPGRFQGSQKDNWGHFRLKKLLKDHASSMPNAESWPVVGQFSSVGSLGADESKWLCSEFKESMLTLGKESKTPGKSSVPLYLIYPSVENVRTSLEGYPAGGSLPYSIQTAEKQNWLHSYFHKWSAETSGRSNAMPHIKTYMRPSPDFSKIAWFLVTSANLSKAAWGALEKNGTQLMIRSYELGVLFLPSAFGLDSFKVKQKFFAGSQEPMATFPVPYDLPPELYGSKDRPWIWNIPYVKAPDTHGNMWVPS
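E. coli-derived human Tdp1, 1 nM final. Cpd preinc 15 min RT; substrate 15 nM final, 5 min RT; AS bead mix 10 ug/ml final, 10 min RT. Signal loss = tyrosine-FITC cleavage. No-enzyme wells = max signal.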
Six1-Eya2 inh – Six1/Eya2 interaction inhibition | activity change, % (concentration not given with the values) | hit rate 0.56% among 360,000 | AlphaScreen GST-Six1/His-Eya2 binding, biochemical; stronger effect = lower value | Q15475+O00167; in the data active means activity change below about -65%; inconclusive means mostly about -30% to -63%
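Compounds are tested against tagged Six1 and Eya2 proteins bridged by glutathione donor and nickel acceptor beads; after a one-hour incubation at 37 °C without light, AlphaScreen emission is recorded.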
TDP1 cell noCPT – qHTS for Inhibitors of human tyrosyl-DNA phosphodiesterase 1 (TDP1): qHTS in cells in absence of CPT; Potency, µM (titrated, usually from 46.2 µM), for inactives: at the highest dose activity change, negative = growth inhibition, most hits filed as inhibitors; DT40 Tdp1-/- hTDP1 cells, no CPT, ATP luminescence, 48 h; hit rate 15% among 420,000; further: potency means the concentration at half of the fitted maximal effect; nearly all actives have a fitted effect of over 55% in size
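Growth of hTDP1-complemented DT40 Tdp1-knockout cells is measured by ATP luminescence after at least 48 hr compound exposure at 37 °C, with DMSO substituting for the 20 nM CPT used in the parallel screen.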
* marks the source's active call; other numbers are inactive results; ? = inconclusive; . = no result shown; [ ] = dose if it differs, or a comment. Unless noted, the call rests on the fitted dose curve; in most records, active means well fitted curve in the direction sought with a large enough effect; inconclusive means small, poorly fitted or top-dose-only effect, or another doubt; inactive means no such curve, though single readings can be large; an effect the other way counts as inactive or inconclusive. On the % scale 0 is the no-effect control and ±100 the full control effect.

SMILES	DT40 TDP1 CPT	IL-1B inflam inh	CtBP-E1A blk	TDP1 block	Six1-Eya2 inh	TDP1 cell noCPT
CN(c1ccccc1)S(=O)(=O)c1ccc(Cl)c(C(=O)NC2=NCCS2)c1	?	-15	.	4%	2	?
Cc1ccc(CNC(=O)CCCCn2c(=O)c3ccccc3n(Cc3ccc(Cl)cc3)c2=O)cc1	-5%	.	.	-4%[12.3 µM]	.	?
Cc1cc(C)cc(NS(=O)(=O)c2ccc(N3CCCCS3(=O)=O)cc2)c1	12µM*	.	.	1%	.	15µM*
Cc1ccc(NC(=O)CC(=O)Nc2ccc(C)cc2C)c(C)c1	-11%	11	.	.	-28	0%
Cc1cc(C)cc(NC(=O)C2CCN(C(=O)c3cnn(-c4ccccc4)c3-n3cccc3)CC2)c1	18µM*	.	.	3%	.	15µM*
C=CCn1c(C)cc(/C([O-])=C(/C(=S)Nc2ccc(OC(F)F)cc2)[n+]2ccc(N(C)C)cc2)c1C	26µM*	-11	-10	5%	2	18µM*
Cc1ccc(NC(=O)c2nc(S(=O)(=O)Cc3ccccc3F)ncc2Cl)cc1C	0.89µM*	.	.	.	.	2µM*
CC(C)Cn1c(=O)c2ccccc2n2c(CCC(=O)Nc3cccc(Cl)c3)nnc12	?	.	.	-2%	.	16µM*
O=C(Nc1cccc(C(F)(F)F)c1)C1CCCN(S(=O)(=O)c2cccc3nsnc23)C1 (configuration not stated)	16µM*	.	.	2%	.	21µM*
CCC(CC)C(=O)Nc1ccc(Cl)c(Cl)c1	-29%	13	6	-6%	5	13µM*
COc1ccc(C2C(C#N)=C(N)Oc3n[nH]c(C)c32)cc1Cn1nc(C)c([N+](=O)[O-])c1C (configuration not stated)	?	-17	-9	3%	0	?
S=c1nc(-c2ccccc2)[nH]n1-c1ccccc1	-20%	7	-7	2%	-8	23µM*
Cc1nnc(N=c2ssnc2Cl)o1	1µM*	-15	-22	-4%	-2	1µM*
Cc1[nH]c2ccccc2c1SCc1ccccc1	?	2	-5	2%	-1	?
Cc1nc(NCc2ccccn2)c2c3c(sc2n1)CCCC3	?	-54*	-8	3%	-10	21µM*
COc1cc(/C=C2/SC(=O)N(Cc3ccccc3)C2=O)ccc1OCc1ccncc1	16µM*	?	17	-8%	1	12µM*
CC(Sc1nnc(-c2cccnc2)n1N)C(=O)N1CCOCC1 (configuration not stated)	1%	0	-12	-12%[0.505 µM]	-1	-22%
CCc1nnc(SCC(=O)Nc2ccc(C(C)=O)cc2)nc1CC	3%	-7	-2	2%	0	2%
Cc1ccc2cc(C#N)c(SCc3nnc(-c4ccccc4[N+](=O)[O-])o3)nc2c1	?	-8	2	3%	10	21µM*
CCCNc1nc(N2CCCC2)nc(N2CCCC2)n1	?	-65*	-1	2%	14	13µM*
CNc1cc[n+](C)c2ccccc12	-2%	.	.	.	.	-20%
CCOc1ccccc1-c1cc(C(=O)N/N=C/c2cccnc2)c2ccccc2n1	?	-6	2	.	12	1.5µM*
CC(=O)c1ccc(NC(=O)C2(c3ccccc3)CC2(Cl)Cl)cc1 (configuration not stated)	-16%	.	5	-3%	-1	?
O=Cc1ccccc1-n1cccn1	17%	0	-2	4%	1	9%
CCOC(=O)c1ccc(S(=O)(=O)N2CCN(CC3CC=CCC3)CC2)cc1 (configuration not stated)	?	4	9	0%	0	?
SMILES	DT40 TDP1 CPT	IL-1B inflam inh	CtBP-E1A blk	TDP1 block	Six1-Eya2 inh	TDP1 cell noCPT
Cc1ccc(-c2csc(Nc3ccc(S(N)(=O)=O)cc3)n2)o1	-15%	-19	-12	9%	-1	?
O=C1/C(=C/c2ccccn2)SC(=S)N1NS(=O)(=O)c1ccccc1	-6%	-16	.	5%	-5	?
CCCCN1C2=NCCCN2c2ccccc21	?	14	1	1%	5	?
COC(=O)c1sc2ncccc2c1OCc1ccc(Cl)cc1	-13%	-23	-4	3%	2	-17%
COc1ccc(SC[C@H](Cc2ccccc2)N2CC[C@@H](C(C)(C)C)CCC2=O)cc1	18µM*	-51*	-9	-1%	-8	?
CSc1cccc(NC(=S)N(Cc2ccc(C)cc2)Cc2cccnc2)c1	?	18	5	3%	-15	21µM*
COC(=O)COc1ccc(/C=N/NC(=O)CN(c2ccccc2OC)S(=O)(=O)c2ccccc2)cc1	?	-96*	?	.	?	?
Cc1ccc2c(Cl)c(C(=O)N/N=C/c3cccn3C)sc2c1	8.2µM*	2	3	4%	1	8.2µM*
CC1(C)CC(=O)C(C=Nc2cccnc2)=C(O)C1	-13%	-2	2	-1%	0	-14%
COc1ccc(CNC(=O)Nc2ccc3c(c2)c(=O)n(C)n3Cc2cc(C)cc(C)c2)cc1	21µM*	12	-8	.	-17	?
CCN(CC)C(=O)c1sc2c(c1C)c(=O)n(-c1ccc(C)c(C)c1)c(=O)n2CC(=O)Nc1ccc(F)cc1	-27%	.	.	-10%	.	?
CCOC(=O)c1ccc(NC(=O)CSc2nccn2-c2cc(C)cc(C)c2)cc1	23µM*	.	.	10%	.	18µM*

Screening data: PubChem, National Center for Advancing Translational Sciences (NCATS)
